Measured values taken from PubChem BioAssay.
A number with no mark means an inactive call. No rule for the calls is given here.

target: Botulinum neurotoxin type A (Clostridium botulinum) (UniProt P0DPI0); assay: BoNT/A light chain protease inhibitors, biochemical, multiplex microsphere flow cytometry, validation set (AID 588460); conditions: at 10 µM, stronger effect = higher value
Sequence (P0DPI0 whole entry, looked up): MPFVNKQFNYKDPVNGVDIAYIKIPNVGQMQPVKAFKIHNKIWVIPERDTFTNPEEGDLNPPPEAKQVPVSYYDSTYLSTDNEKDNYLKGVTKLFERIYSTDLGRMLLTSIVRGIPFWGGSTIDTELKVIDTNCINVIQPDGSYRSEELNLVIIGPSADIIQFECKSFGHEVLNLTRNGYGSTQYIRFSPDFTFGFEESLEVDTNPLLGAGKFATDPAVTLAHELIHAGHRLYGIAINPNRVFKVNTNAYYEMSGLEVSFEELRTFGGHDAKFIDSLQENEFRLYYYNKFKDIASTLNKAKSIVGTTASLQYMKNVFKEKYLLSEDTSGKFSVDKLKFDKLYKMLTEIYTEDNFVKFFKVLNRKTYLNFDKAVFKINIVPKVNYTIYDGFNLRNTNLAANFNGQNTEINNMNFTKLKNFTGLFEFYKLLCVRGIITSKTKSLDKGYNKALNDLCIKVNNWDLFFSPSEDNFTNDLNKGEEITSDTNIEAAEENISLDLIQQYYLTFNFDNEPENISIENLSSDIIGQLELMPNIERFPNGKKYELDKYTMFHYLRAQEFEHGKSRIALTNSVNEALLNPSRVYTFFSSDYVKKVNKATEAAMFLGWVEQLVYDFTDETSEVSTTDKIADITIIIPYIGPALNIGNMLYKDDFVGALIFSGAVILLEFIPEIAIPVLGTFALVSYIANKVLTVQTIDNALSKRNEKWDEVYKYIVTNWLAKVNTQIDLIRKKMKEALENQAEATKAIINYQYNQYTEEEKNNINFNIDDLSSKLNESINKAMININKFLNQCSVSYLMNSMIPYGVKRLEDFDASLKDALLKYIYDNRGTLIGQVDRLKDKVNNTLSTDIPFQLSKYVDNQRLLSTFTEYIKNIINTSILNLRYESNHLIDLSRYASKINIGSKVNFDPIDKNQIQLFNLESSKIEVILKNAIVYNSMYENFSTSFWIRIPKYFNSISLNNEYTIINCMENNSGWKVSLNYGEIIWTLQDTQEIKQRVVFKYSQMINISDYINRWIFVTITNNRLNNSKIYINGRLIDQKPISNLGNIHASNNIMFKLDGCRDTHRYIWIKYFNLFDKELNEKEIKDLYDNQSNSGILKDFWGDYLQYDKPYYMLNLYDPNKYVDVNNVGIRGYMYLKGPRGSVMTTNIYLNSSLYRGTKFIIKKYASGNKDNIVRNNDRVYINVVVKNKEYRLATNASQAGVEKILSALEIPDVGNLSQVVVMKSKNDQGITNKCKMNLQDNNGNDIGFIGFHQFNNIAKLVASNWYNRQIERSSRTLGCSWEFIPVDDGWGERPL

| Structure (SMILES) | inhibition |
| --- | --- |
| N/C(=N\OC(=O)CCCOc1ccc(Cl)cc1Cl)c1ccncc1 | 0.1% |
| CC1(C)CC(=O)C(C2=NC(C)(C)Cc3ccccc32)=C(O)C1 | 0.9% |
| CN(C)CC/C=C1\c2ccccc2Sc2ccc(Cl)cc21 | -1.1% |
| COc1ccc(CN(C)CCc2ccccn2)cc1OC | 0.2% |
| O=c1oc2c(CN3CCN(CCO)CC3)c(O)ccc2cc1-c1ccccn1 | 0.8% |
| CC(C)CN(C)Cc1c(C(=O)N2CCc3ccccc3C2)nc2ccc(Cl)cn12 | 0.6% |
| CC[N+]1(CC)CC2=Cc3ccccc3CC2C1 (configuration not stated) | 0% |
| CC(=O)c1cn(C)c(=O)[nH]c1=O | 1.3% |
| CCOC(=O)[C@H](CCc1ccccc1)N[C@@H](C)C(=O)N1CCC[C@H]1C(=O)O | 0.2% |
| Cn1c(=O)[nH]c(=O)c2c1ncn2CCN1CCOCC1 | -1.5% |
| COCCCN1C(=O)C(=O)/C(=C(/O)c2ccc3c(c2)CC(C)O3)C1c1cccnc1 (configuration not stated) | -2.1% |
| NS(=O)(=O)c1cc2c(cc1Cl)NC(CSCc1ccccc1)=NS2(=O)=O | 0% |
| COc1ccc(-c2[nH]ncc2CN(CCO)Cc2cccs2)c(F)c1 | 0.8% |
| COc1ccc2cc(CCC(C)=O)ccc2c1 | 0.4% |
| COc1cccc2c1OCC1COc3c(c(=O)n(C)c(=O)n3C)C21 (configuration not stated) | 0.5% |
| O[C@H]1COC2C1OC[C@@H]2O (some centres not stated) | -0.4% |
| CCNC(=O)c1sc2cc(C)ccc2c1Cl | -1.2% |
